# Rab9 promoter act = Rab9 promoter activation. Potency, µM (top dose mostly 9.22 µM), for inactives: at the highest dose activation, negative = inhibition, usual class: activators. Huh7 Rab9 promoter-luciferase reporter, luminescence, 24 h. actives 2.8% (n = 320,000). AID 485297; further: % of control where 0% means no effect; nearly all actives have a fitted effect of over 60% in size
#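 Cells were plated at 1500 per well in reduced-serum medium with 10% FBS and left 2 h. Compound in DMSO was then added for 24 h at 37 °C. Reporter signal was read by luminescence after 10 min with luciferase detection reagent.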
# ELG1 repair inh = blocks ELG1-dependent DNA repair in HEK293T cells; HEK293T ELG1-luciferase reporter, luminescence, 16 h; DNA damage induced by 5-fluorouridine; Potency, µM (series often up to 46.1 µM), for the others: at the top dose activity change, negative = inhibition, most hits filed as inhibitors; actives 2.3% (n = 330,000); AID 504467; further: on the % scale 0 is the no-effect control and ±100 the full control effect; nearly all actives have a fitted effect of over 55% in size
#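 5-Fluorouridine DNA damage + compound/DMSO, 2,000 cells/well, 16 h, 37 °C/5% CO2. ONE-Glo, 30 min RT, luminescence. Readout = decrease in reporter signal.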
# SMN2 splice up = SMN2 splice variant enhancement. Potency, µM (titrated, usually from 46.1 µM), for inactives: top-dose activity change, positive = activation, hits mostly activators. HEK293 SMN2-luciferase splicing reporter, luminescence, 30-36 h. AID 1458. actives 2.8% (n = 210,000); further: % of control where 0% means no effect; nearly all actives have a fitted effect of over 55% in size
#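 HEK293 cells carry an SMN2 minigene-luciferase reporter in which exon 7 inclusion puts luciferase in frame. Cells were seeded at 2000 cells/well, attached for 10-12 hours, then exposed to compounds for 30-36 hours at 37C before ONE-Glo luminescence.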
# NPC1 promoter act = activates the NPC1 promoter | actives 2.4% (n = 320,000) | Potency, µM (titrated, usually from 9.22 µM), without a hit: top-dose activation, usual class: activators | Huh7 NPC1 promoter luciferase reporter, 24 h | AID 485313; further: % of control where 0% means no effect; nearly all actives have a fitted effect of over 60% in size
#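 Huh7 cells stably carrying NPC1 promoter–luciferase, plated in Opti-MEM with 10% FBS for 2 h, were exposed to compound in DMSO for 24 h at 37 °C; luciferase reagent was added for 10 min and luminescence read.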
# ELG1 genotoxic = induces genotoxicity in HEK293T cells with luciferase-tagged ELG1; Potency, µM (doses to about 46 µM), without a hit: top-dose activity change, positive = activation, actives largely listed as activators; actives 1.3% (n = 330,000); AID 504466; HEK293T ELG1-luciferase reporter, luminescence, 16 h; further: % of control where 0% means no effect; nearly all actives have a fitted effect of over 60% in size
#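 Reporter readout depends on ELG1 protein level, which increases with genetic stress. After 16 hr compound exposure at 37 °C, luciferase activity was quantified using ONE-Glo.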
# FLuc modulator = inhibits or activates purified firefly luciferase, miR-21 counter-screen. Potency, µM (highest dose often 57.5 µM), inactives show top-dose activity change, negative = inhibition, most hits filed as inhibitors. purified FLuc, Km substrates, luminescence inhibition. actives 6.9% (n = 360,000). AID 588342;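 further: plate controls were vehicle for no effect and reference inhibitor for full effect; nearly all actives have a fitted effect of over 55% in size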
# Target sequence (P08659 whole entry, looked up): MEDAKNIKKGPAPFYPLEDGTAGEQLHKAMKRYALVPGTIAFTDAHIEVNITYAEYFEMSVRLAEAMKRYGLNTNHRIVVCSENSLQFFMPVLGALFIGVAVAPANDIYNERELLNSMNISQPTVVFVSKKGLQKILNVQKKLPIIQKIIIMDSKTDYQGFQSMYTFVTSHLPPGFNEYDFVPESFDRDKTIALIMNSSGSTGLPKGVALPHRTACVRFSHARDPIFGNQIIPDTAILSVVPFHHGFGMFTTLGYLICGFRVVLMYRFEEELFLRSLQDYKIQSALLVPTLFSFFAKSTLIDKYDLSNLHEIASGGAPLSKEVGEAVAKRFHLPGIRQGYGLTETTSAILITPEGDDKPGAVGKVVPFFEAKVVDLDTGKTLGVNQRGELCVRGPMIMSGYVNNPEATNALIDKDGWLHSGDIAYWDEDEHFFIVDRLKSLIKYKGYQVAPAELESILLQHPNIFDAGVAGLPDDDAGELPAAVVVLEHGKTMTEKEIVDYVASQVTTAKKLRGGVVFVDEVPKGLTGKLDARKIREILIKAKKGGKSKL
#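 Biochemical qHTS of compounds, final roughly 60 µM downward over six points, against 10 nM purified firefly luciferase using Km concentrations of substrates (10 uM D-luciferin, 10 uM ATP) in Tris acetate pH 7.5 buffer; luminescence output.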
# * = called active by the depositor; ? = inconclusive; · = no result shown; [ ] = dose if it differs, or a comment. Only some compounds are listed: those with a hit (about 9.2% of all), similar ones and a draw of the others. The call rests on the fitted dose curve; in most records, active means well fitted curve in the direction sought with a large enough effect; inconclusive means small, poorly fitted or top-dose-only effect, or another doubt; inactive means no such curve, though single readings can be large; an effect the other way counts as inactive or inconclusive. Potency means the concentration at half of the fitted maximal effect.
SMILES,Rab9 promoter act,ELG1 repair inh,SMN2 splice up,NPC1 promoter act,ELG1 genotoxic,FLuc modulator
Cc1ccc(NC(=S)c2nc3ccccc3[nH]2)c(C)c1,3.5µM*,?,5.6µM*,3.5µM*,?,1.7µM*
NC(=S)N/N=C/c1ccccc1O,-6%,4%,·,2%,-5%,2%
CC(=O)c1ccc(OC(=O)CCc2nc3ccccc3s2)cc1,-1%,4%,5%,-3%,-1%,-18%
O=C1NC(=S)CN1c1ccccc1,-1%,3%,·,0%,-5%,?
CC(C(=O)Nc1ccc(F)cc1Cl)N1CCN(S(=O)(=O)c2cccs2)CC1 (configuration not stated),0%,?,·,-5%,1%,-1%
Cc1ccc(/C=C/C(=O)NCCCc2ccccc2)cc1,-1%,?,-10%,1%,-3%,-26%
Cc1ccc(NC(=S)c2ccncc2)c(C)c1,-5%,5%,·,-1%,-5%,0%
CN(Cc1ccccc1)C(=O)c1ccc(NC(=O)Cc2cccc(NC(=O)C3CCCN(C(=O)C4CCCC4)C3)c2)cc1 (configuration not stated),-9%,?,·,4%,-4%,-16%
CCOc1ccc(S(=O)(=O)N/N=C2/CC(c3ccccc3)Oc3ccccc32)cc1 (configuration not stated),0%,0%,?,2%,8%,21µM*
CC(C)(C)c1ccc(C(=O)NC(=S)N2CCCC2)cc1,-7%[1.84 µM],?,·,4%,1%,9.5µM*
CCOc1cc(/C=N/Nc2nc(-c3cccs3)c(NC(C)=O)s2)ccc1O,1%,?,·,-1%,1%,27µM*
S=C(NCc1ccc(Cl)cc1)Nc1ccncc1,-13%,-12%,·,-28%,-4%,1%
COC(=O)c1ccc(NC(=O)CN(C)S(=O)(=O)c2ccc3c(c2)CCCC(=O)N3)cc1,·,·,·,·,·,3%
CCOc1cc2sc(N3CCC(C(=O)Nc4cc(C)cc(C)c4)CC3)nc2cc1Br,·,·,·,·,·,-1%
O=C(N/N=C/c1cn(-c2ccccc2)nc1-c1ccc2c(c1)OCCO2)c1ccncc1,?,?,11µM*,?,?,-18%
COc1ccc(NC(=O)c2ccco2)cc1NC(=O)c1ccccc1F,1%,17%,·,0%,3%,-12%
Cc1ccc(NC(=O)Cn2c(=O)n(Cc3ccc4c(c3)OCO4)c(=O)c3oc4ccccc4c32)cc1C,·,·,·,·,·,-7%
COc1cccc(/C=N/Nc2ncnc3scc(-c4ccccc4)c23)c1OC,-7%,15µM*,-10%,2%,-17%,12µM*
CSc1nc(N)n2nc(-c3ccc(Cl)cc3)cc2n1,1.6µM*,?,·,2µM*,?,0.67µM*
O=[N+]([O-])c1cccc(N/N=C/c2cccc3ccccc23)c1,12%,?,?,5%,12%,19µM*
COc1cc(-c2nc3ccc(N4CCN(C)CC4)cc3[nH]2)cc(OC)c1OC,-5%,?,16µM*,0%,7.3µM*,13µM*
CC1CCCN(c2ccc3nc4ccccc4c(=O)n3n2)C1 (configuration not stated),?,?,1.3µM*,?,-12%,1.1µM*
COC(=O)c1cc2c(s1)-c1ccccc1OC2,-11%,?,2%,8%,10%,24µM*
COC(=O)c1ccc(NC(=O)CN2CCN(c3ccccn3)CC2)cc1,6%,2%,16%,0%,-4%,1%
COCCCNC(=S)NNC(=O)c1cc(-c2cccnc2)nc2ccccc12,-3%,-4%,·,0%,4%,11µM*
SMILES,Rab9 promoter act,ELG1 repair inh,SMN2 splice up,NPC1 promoter act,ELG1 genotoxic,FLuc modulator
COC(=O)Cn1ncc2c(C)n(Cc3ccccc3)c(C)c2c1=O,?,?,18µM*,?,21µM*,12µM*
C#CCSc1ncc(-c2ccccc2)cn1,?,?,3%,19%,12%,?
C#CCSc1nnc(-c2ccc([N+](=O)[O-])cc2)o1,3.2µM*,?,20%,26%,16%,?
CN(C)C(=O)c1ccc(NC(=O)CN2C(=O)NC3(CCCc4ccccc43)C2=O)cc1 (configuration not stated),-5%,13%,·,-2%,3%,-7%
COc1cccc(/C=N/Nc2ccc([N+](=O)[O-])cn2)c1O,-25%,?,·,-23%,2.6µM*,0.76µM*
COc1cccc(C(C(=O)NC2CCCC2)N(CC2CCCO2)C(=O)Cc2cccs2)c1 (configuration not stated),-7%,-6%,·,1%,-1%,0%
Cc1cc(C(=O)Nc2cccc(NC(=O)c3ccco3)c2)ccc1[N+](=O)[O-],0%,?,·,-3%,-10%,19µM*
Cc1ccc(Cl)cc1N1CCN(C(=O)c2ccc(NC(=O)c3nsc4ccccc34)cc2)CC1,·,·,·,·,·,6µM*
Cc1cc(C(=O)CN2CCC(C)CC2)c(C)n1-c1ccc(F)cc1,1.4µM*,?,13µM*,?,?,9.5µM*
COc1ccc(NC(=O)Nc2ccc3nonc3c2)cc1,3.5µM*,?,·,?,3%,?
CCCC(=O)Nc1ccc2oc(-c3cncc(Br)c3)nc2c1,1.3µM*,?,4.5µM*,1.6µM*,9.2µM*,?
Oc1ccc2ccccc2c1/C=N/c1nccs1,-5%,10%,-10%,8%,-4%,-7%
O=C(Nc1cccc([N+](=O)[O-])c1)NC1CCCCCCC1,2.5µM*,?,·,2.8µM*,-11%,12µM*
CCCCC(=O)NC(=S)NNC(=O)c1ccc(OC)cc1,-14%,?,-27%,-4%,?,3%
O=C(NCCC1=CCCCC1)C1CCN(C(=O)N2CCOc3ccc(Cl)cc32)CC1,·,·,·,·,·,2%
O=C(Nn1c(O)c(C=C2N=c3ccccc3=N2)sc1=S)c1ccccc1,-4%,0%,0%,0%,6%,6µM*
COc1ccc(CCNC(=O)COc2ccc3c(C)cc(=O)oc3c2)cc1,·,4%,·,·,-3%,·
Cc1ccc(NC(=O)CN(C)C(=O)c2ccccc2Cc2ccccc2)cc1,-1%,-6%,·,-1%,-3%,2%
O=C1c2ccccc2-c2nnc(-c3ccc(F)cc3)cc21,0.32µM*,?,2.5µM*,?,?,0.43µM*
O=C(Cc1coc2ccc3ccccc3c12)Nc1nnc(C2CC2)s1,15%,0%,·,3%,0%,-2%
Cc1cc(C(=O)CSc2n[nH]c(N)n2)c(C)n1-c1cc(F)ccc1F,?,?,13%,25%,10%,-3%[2.3 µM]
CC1(C)CC(=O)c2cnc(N3CCN(c4ccccc4)CC3)nc2C1,-8%,-2%,-55%,-4%,-6%,-13%
O=C(C1CCC(CNc2nc(=S)[nH]c3ccccc23)CC1)N1CCN(c2ccc(F)cc2)CC1 (configuration not stated),-11%,23µM*,·,-1%,-9%,0%

# High-throughput results (PubChem)
